HGIII-sPLA2 inh – Blocks human group III sPLA2 activity. inhibition, % at 12.2 µM. 0.56% of 370,000 active. QFRET BODIPY PC-A2 liposome hydrolysis, fluorescence;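 active = inhibition above mean plus 3 SD of compounds lying within the high and low control bounds, cut at about 19% in these data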
Target sequence (Q9NZ20 whole entry, looked up): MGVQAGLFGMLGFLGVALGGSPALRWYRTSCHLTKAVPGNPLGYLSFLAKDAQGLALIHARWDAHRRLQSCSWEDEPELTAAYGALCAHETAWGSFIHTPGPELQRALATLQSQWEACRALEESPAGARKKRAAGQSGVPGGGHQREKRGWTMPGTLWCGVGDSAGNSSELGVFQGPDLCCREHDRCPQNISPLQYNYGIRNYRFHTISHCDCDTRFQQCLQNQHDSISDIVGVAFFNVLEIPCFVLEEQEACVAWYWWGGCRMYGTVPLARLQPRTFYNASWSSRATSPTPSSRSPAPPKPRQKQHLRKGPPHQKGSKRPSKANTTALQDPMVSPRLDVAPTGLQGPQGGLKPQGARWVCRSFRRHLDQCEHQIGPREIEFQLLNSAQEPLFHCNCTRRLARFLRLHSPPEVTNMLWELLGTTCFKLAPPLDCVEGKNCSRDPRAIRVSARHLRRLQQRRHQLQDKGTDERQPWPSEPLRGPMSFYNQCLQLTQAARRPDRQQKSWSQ
Neddylation inh – blocks human cullin neddylation; inhibition, % at 25 µM; TR-FRET cullin neddylation, biochemical; 0.58% of 360,000 active; AID 651699; in the data active = inhibition above about 36%
DAGLB inh – diacylglycerol lipase beta (human) inhibition. HEK293T DAGLB membrane lysate, EnzChek fluorogenic substrate. inhibition, % at 5.17 µM. 0.059% of 340,000 active. AID 504411; in the data active = inhibition above about 34%
ARNT TACC3 PPI – ARNT/TACC3 interaction disruption; 0.66% of 390,000 active; inhibition, % at 9.99 µM; AlphaScreen His-ARNT PAS-B/GST-TACC3 binding, luminescence; TACC3 fragment carries E629A point mutation; AID 623870;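 active = mean inhibition of replicates at least 50% and at least half of replicates each reaching 50%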
NadD block – blocks S. aureus nicotinate mononucleotide adenylyltransferase. inhibition, % at 20 µM. 0.78% of 360,000 active. purified NadD enzyme, colorimetric absorbance read-out; in the data active = inhibition above about 26%
NadD inh conf – NadD (S. aureus) inhibition, single concentration confirmation. shares compounds with NadD block. purified S. aureus NadD, colorimetric enzyme assay. inhibition, % at 20 µM. 13% of 2,000 active. AID 624309; in the data active = inhibition mostly above about 42%, no sharp cut-off; inactive = mostly below about 42%
Of the large screens only hits and unclear results are named; the others gave an inactive call (follow-up assays come after a bar, where shown); ! = a repeat was not active. Hits are enriched below; roughly 2% of the tested compounds scored in any of these assays.

Cc1ccc(S(=O)(=O)Nc2cccc(-c3ccc(N4CCCCCC4)nn3)c2)cc1	NadD block 33.8 | NadD inh conf inactive
CCCS(=O)(=O)N1CCCC(C(=O)NC2CCCCC2)C1 (configuration not stated)	none
COC(=O)C[C@H]1CC[C@H]2[C@H](COc3ccc(NC(=O)c4ccc(F)cc4)cc3C(=O)N2C)O1	none (no result: HGIII-sPLA2 inh, Neddylation inh, DAGLB inh, NadD block)
C[C@H]1CN([C@@H](C)CO)S(=O)(=O)c2ccc(-c3ccccc3)cc2O[C@H]1CN(C)C(=O)C1CCCCC1	none (no result: HGIII-sPLA2 inh, Neddylation inh, DAGLB inh, NadD block)
COc1ccc(CNC(=O)C[C@@H]2C=C[C@@H](NC(=O)CN(C)C)[C@@H](CO)O2)cc1	none (no result: HGIII-sPLA2 inh, Neddylation inh, DAGLB inh, NadD block)
O=[N+]([O-])c1ccc(Nc2nc(N/N=C/c3cccc(F)c3)nc(N3CCCC3)n2)cc1	NadD block 38.3 | NadD inh conf inactive
N#Cc1c(NC(=O)CCN2C(=O)c3ccccc3C2=O)oc(-c2ccccc2)c1-c1ccccc1	none
CCOC(=O)/C=C1\CC(C(=O)OCC)Oc2c(OC)cccc21 (configuration not stated)	NadD block 39 | NadD inh conf inactive
C[C@H](CO)N1C[C@H](C)[C@@H](CN(C)S(=O)(=O)c2cccs2)OCCCC[C@H](C)Oc2ccc(NC(=O)Nc3ccc4c(c3)OCO4)cc2C1=O	none (no result: HGIII-sPLA2 inh, Neddylation inh, DAGLB inh, NadD block)
C[C@H]1CN([C@@H](C)CO)C(=O)c2ccccc2-c2ccccc2CO[C@H]1CN(C)S(=O)(=O)CC(F)(F)F	none (no result: HGIII-sPLA2 inh, Neddylation inh, DAGLB inh, NadD block)
CC(C)C[C@@H](CN1CCC[C@@H]1CN1C(=O)C(=O)NC[C@@H]1Cc1ccccc1)N1C[C@H](Cc2ccc(O)cc2)N(CC2CCCCCC2)C(=O)C1=O	none
CO[C@@H]1CN(C)C(=O)c2cc(NC(=O)c3ccccc3)ccc2OC[C@H](C)N(C(C)=O)C[C@@H]1C	none (no result: HGIII-sPLA2 inh, Neddylation inh, DAGLB inh, NadD block)
CCCCNC(=O)C(COCc1ccccc1)OC(=O)c1ccccc1 (configuration not stated)	none (no result: HGIII-sPLA2 inh, Neddylation inh, DAGLB inh, NadD block)
CC=Cc1ccc2n(c1=O)C[C@H]1[C@H](CO)[C@@H](C(=O)Nc3ccccc3)N(CC3CC3)[C@@H]21 (mixture of isomers)	none (no result: HGIII-sPLA2 inh, Neddylation inh, DAGLB inh, NadD block)
Cc1ccc(NC(=O)CN(C)C(=O)c2cc(-c3ccco3)nc3ccccc23)cc1	NadD block 34 | NadD inh conf inactive
CO[C@@H](CN(C)C(=O)C1CC1)[C@H](C)CN(C(=O)Nc1ccc(C(F)(F)F)cc1)[C@@H](C)CO	none (no result: HGIII-sPLA2 inh, Neddylation inh, DAGLB inh, NadD block)
CCOC(=O)Nc1ccc2c(CN3CCN(S(=O)(=O)c4ccc(C(C)C)cc4)CC3)cc(=O)oc2c1	NadD block 50 (no result: ARNT TACC3 PPI) | NadD inh conf inactive
CCn1c2ccccc2c2cc(NC(=O)COC(=O)c3cc(S(N)(=O)=O)c(Cl)cc3Cl)ccc21	NadD block 40.6 | NadD inh conf inactive
Cc1cccc2sc(NC(=O)c3cccc(S(=O)(=O)N4CCc5ccccc54)c3)nc12	none
O=[N+]([O-])c1ccc(Nc2nc(NC3CCCCC3)nc(N3CCCC3)n2)cc1	NadD block 38.9 (no result: ARNT TACC3 PPI) | NadD inh conf inactive
FC(F)(F)c1ccc(CN2C[C@@H]3C(c4ccc(C(F)(F)F)cc4)C4(c5cccnc5)CC3(C4)[C@H]2c2ccccc2)cc1 (some centres not stated)	NadD block 37.6 | NadD inh conf inactive
O=C(Nc1ccc2oc(-c3cccc4ccccc34)nc2c1)c1ncn[nH]1	NadD block 27 (not shown: Neddylation inh) | NadD inh conf inactive
CCc1cc2c(=O)nc3n(c2s1)Cc1ccccc1/C3=C(/O)c1cccc([N+](=O)[O-])c1	none (no result: HGIII-sPLA2 inh)
N#Cc1c(NC(=O)CSc2ncnc3sccc23)oc(-c2ccco2)c1-c1ccco1	NadD block 58 | NadD inh conf 58
CN1CCN(C(=O)C[C@@H]2CC[C@H]3[C@@H](COC[C@@H](O)CN3C(=O)Nc3ccc(F)cc3)O2)CC1	none (no result: HGIII-sPLA2 inh, Neddylation inh, DAGLB inh, NadD block)
O=C(N[C@@H]1CC[C@@H](CCn2cc(-c3cccnc3)nn2)O[C@@H]1CO)c1ccccc1F	none (no result: HGIII-sPLA2 inh, Neddylation inh, DAGLB inh, NadD block)
O=C(Nc1nnc(-c2ccccc2Cl)s1)C1CCN(S(=O)(=O)c2ccc(Cl)cc2)CC1	none
Cc1ccc(S(=O)(=O)N(C)C[C@@H]2Oc3ncc(C#CC4(O)CCCC4)cc3C(=O)N([C@H](C)CO)C[C@@H]2C)cc1	none (no result: HGIII-sPLA2 inh, Neddylation inh, DAGLB inh, NadD block)
O=C(O)CSc1c2c(nc3cc(C(=O)Nc4cccc(C(F)(F)F)c4)ccc13)CCC2	NadD block 34 | NadD inh conf inactive
O=c1/c(=C\c2cccc(O)c2)sc2nc(-c3ccccc3)c(-c3ccccc3)n12	NadD block 35 | NadD inh conf inactive
COc1cc2c(C#N)c(N3CCc4ccccc4C3)nc(N)c2c(N)n1	NadD block 42.4 | NadD inh conf inactive
C[C@H](CO)N1C[C@H](C)[C@H](CN(C)C(=O)Cc2ccncc2)Oc2cc(C#CC3(O)CCCC3)ccc2S1(=O)=O	none (no result: HGIII-sPLA2 inh, Neddylation inh, DAGLB inh, NadD block)
COc1ccc([N+](=O)[O-])cc1NC(=O)CC1SC(=Nc2cccc(C)c2C)N(/N=C/c2cccc(OC)c2OC)C1=O (configuration not stated)	NadD block 35! | NadD inh conf inactive
CCOc1cc(/C=C(/C#N)c2nc3ccccc3[nH]2)ccc1Oc1ccc([N+](=O)[O-])cn1	NadD block 54 (not shown: Neddylation inh) | NadD inh conf inactive
CCOC(=O)c1ccc(NC(=S)Nc2cccc(C)n2)cc1	none
Nc1c(N2CCOCC2)cc(Cl)c2nonc12	none
COc1cc(OC)c2c(-c3ccccc3)cc(=O)oc2c1C(CC(=O)N1CCN(c2ccccc2)CC1)c1ccc(N(C)C)cc1 (configuration not stated)	NadD block 30 | NadD inh conf inactive
O=c1cc(-c2ccccc2)oc2ccccc12	none
Cc1cc(C)nc(N/N=C/c2cc3c(cc2[N+](=O)[O-])OCO3)n1	none
Cc1ccc(NC(=O)c2cc3c(s2)CCCC3)cc1S(=O)(=O)Nc1ccccc1Cl	NadD block 30 | NadD inh conf inactive
O=C(Nc1ccccc1-c1ccccc1)c1ccccc1	none
COc1ccc(C(C(=O)NC2CCCC2)N(C(=O)c2snc(-c3ccc(F)cc3)c2N)c2ccccc2)cc1 (configuration not stated)	none
C[C@H](CO)N1C[C@H](C)[C@@H](CN(C)S(=O)(=O)c2cccs2)Oc2ncc(/C=C/c3ccccc3)cc2C1=O	none (no result: HGIII-sPLA2 inh, Neddylation inh, DAGLB inh, NadD block)
CC(C)C[C@H]1CNC(=S)N1CC1CCCN1C[C@H](Cc1ccccc1)N1C[C@H](Cc2ccc(O)cc2)N(CC2CCCCC2)C1=S (some centres not stated)	NadD block 32 | NadD inh conf inactive
Cc1cccc(NC(=O)c2nc[nH]c2C(=O)NCCCCNC(=O)c2[nH]cnc2C(=O)Nc2cccc(C)c2)c1	NadD block 37 (not shown: Neddylation inh) | NadD inh conf inactive
O=c1cc(-c2ccc(O)c(-c3c(O)cc(O)c4c(=O)cc(-c5ccc(O)cc5)oc34)c2)oc2cc(O)cc(O)c12	NadD block 77.3 | NadD inh conf 66.1
CCCN1C[C@H](C)[C@H](OC)CN(C)C(=O)c2ccc(NC(=O)c3cccc(OC)c3)cc2OC[C@@H]1C	none (no result: HGIII-sPLA2 inh, Neddylation inh, DAGLB inh, NadD block)
